# Source: PubChem BioAssay AID651551 (Sanford-Burnham Center for Chemical Genomics, 2012)
# Target: PEG-3 (UniProt Q6IN02)
# Assay: GAPDH versus PEG-3 reporter suppression – cell-based, luminescence, counter-screen for PEG-3 promoter inhibitor project, SAR follow-up (AID 651551)
# Conditions: HeLa PEG-Prom / GAPDH luciferase reporter, 6 or 24 h, run 2, 6 h; at 99 µM (top of the series)
row,Structure (SMILES),inhibition % (higher = more inhibition)
1,Cc1cc(NC(=O)c2ccccc2C)n(-c2nc3ccccc3[nH]2)n1,41.1%
2,Cc1nc(NC(=O)c2ccccc2)sc1-c1csc(Nc2cccc(Cl)c2C)n1,32.8%
3,CCn1cc(C(=O)NCc2ccco2)c(=O)c2cc(S(=O)(=O)N3CCCC3)ccc21,-0.291%
4,COc1ccccc1Nc1nc(-c2sc(NC(=O)c3ccco3)nc2C)cs1,-0.291%
5,O=C(Nc1nc(-c2ccccc2)cs1)c1nn(-c2ccccc2)c(=O)c2ccccc12,3.85%
6,Cc1cc(NC(=O)c2ccccc2C(F)(F)F)n(-c2nc3ccccc3[nH]2)n1,88.2%
7,COc1ccc(-n2nc(C(=O)NCC(=O)Nc3cc(OC)c(OC)c(OC)c3)c3ccccc3c2=O)cc1OC,9.37%
8,COCCCNC(=O)c1ccc(Cn2c(=O)c3ccccc3n(Cc3ccccc3C#N)c2=O)cc1,23.2%
9,O=C(Nc1nccs1)c1nn(-c2ccccc2)c(=O)c2ccccc12,28.7%
10,CCn1nc(C(=O)Nc2nc(-c3ccccn3)cs2)c2ccccc2c1=O,39.9%
11,CCCn1nc(C(=O)Nc2nc(-c3ccccn3)cs2)c2ccccc2c1=O,44.6%
12,CCCn1nc(C(=O)Nc2nc(-c3ccncc3)cs2)c2ccccc2c1=O,7.03%
13,Cc1nc(NC(=O)c2ccccc2)sc1-c1csc(Nc2ccccc2Cl)n1,7.99%
14,CCCn1nc(C(=O)Nc2nc3ccccc3s2)c2ccccc2c1=O,21.8%
15,COc1ccc(-n2nc(C(=O)NCC(=O)Nc3cccc(OC)c3)c3ccccc3c2=O)cc1,2.47%
16,Cc1ccc(Cl)cc1Nc1nc(-c2sc(NC(=O)c3ccco3)nc2C)cs1,37%
17,Cc1nc(NC(=O)c2ccccc2)sc1-c1csc(Nc2ccccc2)n1,5.23%
18,Cc1cc(NC(=O)c2cccc(C)c2C)n(-c2nc3ccccc3[nH]2)n1,16.4%
19,O=C(Nc1nc2ccccc2s1)c1nn(-c2ccccc2)c(=O)c2ccccc12,-4.43%
20,Cc1cc(NC(=O)c2ccccc2)n(-c2nc3ccccc3n2C)n1,38.3%
21,COc1ccc(-n2nc(C(=O)NCC(=O)Nc3ccc(OC)c(OC)c3)c3ccccc3c2=O)cc1,13.5%
22,COc1ccc(Cl)cc1Nc1nc(-c2sc(NC(=O)c3ccccc3)nc2C)cs1,42.5%
23,Cc1cc(NC(=O)c2ccccc2)n(-c2nc3ccccc3[nH]2)n1,17.6%
